# Measurements reported in PubChem BioAssay (Tox21).
# Values joined by “and” are separate entries in the source; they are usually repeats but may differ in a detail not shown here. Identical values can stand only once. Records with an inconclusive call do not appear. Where a call stands in place of a potency, no number is given. Some structures have more than one record in an assay (separate samples or runs), and their calls can disagree. Active and inactive are the calls of the source. Unless noted, calls follow the shape of the full dose curve.
# Legend:
# [1] = Nuclear factor erythroid 2-related factor 2/antioxidant responsive element (Nrf2/ARE) small molecule agonists: qHTS cell viability counter screen in human keratinocytes (AID 1919968; active = well fitted curve in the direction sought with a large enough effect in the repeat runs; an effect the other way counts as inactive or inconclusive; also: nearly all actives have a fitted effect of over 55% in size; also: potency is read from the fitted curve at half-maximal effect)
# In short: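 HaCaT ARE reporter line, 1,500 cells/well; 5 h settle, 37 C/5% CO2; cpd in DMSO pinned; 23 h exposure; CellTiter-Fluor, 1 h; fluorescence.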
# [2] = biological target: KiSS-1 receptor (Homo sapiens) (UniProt Q969F8); assay: Human kisspeptin (KISS1R) small molecule agonists, calcium flux assay in KISS1R-HEK293 cells (AID 1920064; active = well fitted curve in the direction sought with a large enough effect in the repeat runs; an effect the other way counts as inactive or inconclusive)
# Chain of KiSS-1 receptor (Homo sapiens) (Q969F8 whole entry, looked up): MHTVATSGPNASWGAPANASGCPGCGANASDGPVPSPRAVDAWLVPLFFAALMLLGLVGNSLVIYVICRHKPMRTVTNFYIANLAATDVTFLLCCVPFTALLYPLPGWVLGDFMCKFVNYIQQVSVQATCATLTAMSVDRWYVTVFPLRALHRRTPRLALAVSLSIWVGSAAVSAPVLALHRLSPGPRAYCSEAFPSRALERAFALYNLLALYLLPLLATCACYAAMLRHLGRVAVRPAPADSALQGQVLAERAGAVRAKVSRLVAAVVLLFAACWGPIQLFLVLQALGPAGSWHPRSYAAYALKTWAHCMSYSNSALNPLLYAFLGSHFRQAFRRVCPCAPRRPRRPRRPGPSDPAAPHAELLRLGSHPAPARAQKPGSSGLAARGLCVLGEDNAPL
# In short: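 Stable human KISS1R HEK293 line; 18 h plating, 37 C/5% CO2; calcium dye 1 h 37 C; compound pin transfer; kinetic fluorescence Ex/Em 480/540, 3 min.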
# [3] = G protein-coupled receptor (GPCR) small molecule agonists, calcium flux assay: HEK293 wild type cell line counter screen (AID 1920065)
# In short: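 Kinetic fluorescence at Ex/Em 480/540, recorded every second over 3 min, served as the read-out after compound addition. Each compound was tested at 15 concentrations in triplicate on cells pre-loaded with calcium dye for 1 h.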
# [4] = p53 small molecule agonists, cell-based qHTS assay with human liver microsomes (AID 1963577);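 also: p53 response element beta-lactamase reporter cells with liver microsomes plus NADPH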
# In short: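 Reporter activation was measured by LiveBLAzer fluorescence intensity in p53RE-bla cells, which had been exposed to compounds for 16 h at 37 C alongside 0.5 mg/mL human liver microsomes and 0.5 mg/mL NADPH (final concentrations).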
# [5] = p53 small molecule agonists, cell-based qHTS assay with rat liver microsomes (AID 1963578)
# In short: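 Compound in DMSO added to p53RE-bla cells 5 h post-plating; rat microsomes/NADPH 0.5 mg/mL final; 16 h, 37 C; LiveBLAzer 2 h RT.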
# [6] = p53 small molecule agonists, cell-based qHTS assay with human liver microsomes: qHTS cell viability counter screen (AID 1963579); also: nearly all actives have a fitted effect of over 45% in size; also: potency is read from the fitted curve at half-maximal effect
# In short: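 HLM-supplemented (0.5 mg/mL final) and NADPH-supplemented (0.5 mg/mL final) p53RE-bla cultures, 4,000 cells per well, were dosed with compounds in DMSO for 16 h at 37 C; luminescent ATP detection (CellTiter-Glo, 30 min, room temperature) quantified surviving cells.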
# [7] = p53 small molecule agonists, cell-based qHTS assay with rat liver microsomes: qHTS cell viability counter screen (AID 1963580); also: nearly all actives have a fitted effect of over 45% in size; also: potency is read from the fitted curve at half-maximal effect
# In short: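 HCT-116 p53RE-bla, 4,000 cells/well, 5 h pre-incubation; cpd + rat liver microsomes 0.5 mg/mL + NADPH 0.5 mg/mL (final); 16 h, 37 C; CellTiter-Glo, 30 min RT; luminescence.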
# [8] = biological target: 5-hydroxytryptamine receptor 2A (Homo sapiens) (UniProt P28223); assay: 5-hydroxytryptamine receptor 2A (HTR2A) small molecule agonists, cell-based qHTS assay (AID 1963587); also: nearly all actives have a fitted effect of over 30% in size; also: potency is read from the fitted curve at half-maximal effect
# Chain of 5-hydroxytryptamine receptor 2A (Homo sapiens) (P28223 whole entry, looked up): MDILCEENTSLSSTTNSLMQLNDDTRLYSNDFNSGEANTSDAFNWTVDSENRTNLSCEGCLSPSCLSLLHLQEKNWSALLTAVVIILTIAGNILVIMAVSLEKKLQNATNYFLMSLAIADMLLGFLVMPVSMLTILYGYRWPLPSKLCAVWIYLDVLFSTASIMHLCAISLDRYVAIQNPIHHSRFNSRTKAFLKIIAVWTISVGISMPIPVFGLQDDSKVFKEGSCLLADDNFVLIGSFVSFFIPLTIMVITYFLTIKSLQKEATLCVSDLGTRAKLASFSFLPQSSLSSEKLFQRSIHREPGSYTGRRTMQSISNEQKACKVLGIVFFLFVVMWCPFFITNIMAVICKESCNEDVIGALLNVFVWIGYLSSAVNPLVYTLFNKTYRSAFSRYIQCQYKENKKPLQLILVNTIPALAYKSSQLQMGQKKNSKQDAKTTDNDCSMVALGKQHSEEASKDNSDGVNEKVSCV
# In short: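 Kinetic calcium-flux fluorescence (2 min, 1 sec intervals) after compound addition in agonist mode. HTR2A-CHO cells were cultured 18 h, then dye-loaded 1 h at 37 C.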
# [9] = biological target: Muscarinic acetylcholine receptor M1 (Homo sapiens) (UniProt P11229); assay: Cholinergic receptor muscarinic 1 (CHRM1) small molecule antagonists, cell-based qHTS assay (AID 1963588); also: nearly all actives have a fitted effect of over 40% in size; also: potency is read from the fitted curve at half-maximal effect
# Chain of Muscarinic acetylcholine receptor M1 (Homo sapiens) (P11229 whole entry, looked up): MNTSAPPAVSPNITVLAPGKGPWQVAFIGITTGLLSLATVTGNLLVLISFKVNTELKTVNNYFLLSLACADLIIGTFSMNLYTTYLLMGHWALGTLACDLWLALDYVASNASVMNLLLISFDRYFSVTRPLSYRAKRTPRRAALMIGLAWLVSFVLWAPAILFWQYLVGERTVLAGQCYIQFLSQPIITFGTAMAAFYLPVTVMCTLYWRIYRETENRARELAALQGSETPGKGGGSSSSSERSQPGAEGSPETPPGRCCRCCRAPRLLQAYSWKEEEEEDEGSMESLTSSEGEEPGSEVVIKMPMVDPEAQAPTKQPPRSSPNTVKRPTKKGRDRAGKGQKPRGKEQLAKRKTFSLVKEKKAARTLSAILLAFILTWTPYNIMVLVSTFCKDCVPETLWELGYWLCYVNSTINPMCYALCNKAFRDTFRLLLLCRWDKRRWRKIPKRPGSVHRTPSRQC
# In short: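 CHRM1-CHO calcium-flux assay, antagonist mode. Cells were seeded 18 h, dye-loaded 1 h at 37 C and given compound for 5 min at RT, then acetylcholine was added at 50nM. FDSS fluorescence was read 3 min; 15 concentrations, three runs.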
# [10] = biological target: Beta-2 adrenergic receptor (Homo sapiens) (UniProt P07550); assay: Adrenergic beta2 receptor (ADRB2) small molecule antagonists, cell-based qHTS assay (AID 1963592); also: nearly all actives have a fitted effect of over 50% in size; also: potency is read from the fitted curve at half-maximal effect
# Chain of Beta-2 adrenergic receptor (Homo sapiens) (P07550 whole entry, looked up): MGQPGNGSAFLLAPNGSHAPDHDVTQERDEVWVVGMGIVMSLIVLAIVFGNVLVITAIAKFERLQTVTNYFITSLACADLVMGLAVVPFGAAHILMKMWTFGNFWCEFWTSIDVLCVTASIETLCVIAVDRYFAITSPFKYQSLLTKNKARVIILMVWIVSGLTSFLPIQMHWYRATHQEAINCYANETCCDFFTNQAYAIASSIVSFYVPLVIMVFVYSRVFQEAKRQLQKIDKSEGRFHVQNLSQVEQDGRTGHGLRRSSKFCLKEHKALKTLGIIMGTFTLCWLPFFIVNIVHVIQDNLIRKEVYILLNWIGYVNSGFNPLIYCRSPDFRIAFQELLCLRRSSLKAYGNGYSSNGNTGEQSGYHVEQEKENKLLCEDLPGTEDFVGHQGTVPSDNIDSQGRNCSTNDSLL
# In short: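 Cells (CHO, stable ADRB2 overexpression) incubated 18-20hr at 37C; compounds added from DMSO; agonist mix (1nM isoproterenol, 100uM IBMX, 25uM Ro-20-1724) added; 0.5hr RT; d2-cAMP and anti-cAMP-cryptate added; 1hr RT; 665/615 nm read.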
# [11] = biological target: D(2) dopamine receptor (Homo sapiens) (UniProt P14416); assay: Dopamine D2 receptor (DRD2) small molecule agonists, cell-based qHTS assay (AID 1963594); also: nearly all actives have a fitted effect of over 35% in size; also: potency is read from the fitted curve at half-maximal effect
# Chain of D(2) dopamine receptor (Homo sapiens) (P14416 whole entry, looked up): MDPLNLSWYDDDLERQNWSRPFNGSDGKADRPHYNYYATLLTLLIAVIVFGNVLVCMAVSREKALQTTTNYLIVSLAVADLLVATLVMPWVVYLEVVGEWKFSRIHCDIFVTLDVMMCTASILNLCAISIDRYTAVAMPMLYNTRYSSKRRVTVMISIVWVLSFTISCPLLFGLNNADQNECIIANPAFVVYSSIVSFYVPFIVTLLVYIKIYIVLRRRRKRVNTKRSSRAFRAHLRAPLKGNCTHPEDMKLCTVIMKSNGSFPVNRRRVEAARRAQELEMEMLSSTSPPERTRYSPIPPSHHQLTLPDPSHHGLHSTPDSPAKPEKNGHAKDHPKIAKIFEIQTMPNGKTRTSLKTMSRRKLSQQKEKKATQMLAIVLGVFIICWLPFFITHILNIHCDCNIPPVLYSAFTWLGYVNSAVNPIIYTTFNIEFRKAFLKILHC
# In short: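 cAMP accumulation in DRD2-HEK293 cells measured by HTRF after 1 h detection; compounds added 10 min before NKH477 (200nM […]) forskolin-analogue stimulation, 30 min at room temperature, with Ro20-1724 present at 0.1 mM final.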
# [12] = p53 small molecule agonists, cell-based qHTS assay: qHTS cell viability counter screen (AID 1963581); also: nearly all actives have a fitted effect of over 45% in size; also: potency is read from the fitted curve at half-maximal effect
# In short: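 HCT-116 p53RE-bla cells, 4,000/well, plated 5 h before compound pin transfer; 16 h at 37 C; bla substrate 2 h RT; then CellTiter-Glo, 30 min RT, luminescence.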
# [13] = p53 small molecule agonists, cell-based qHTS assay (AID 1963582; active = well fitted activation curve with a large enough effect in the signal ratio in the repeat runs, not every such curve was filed as active; the % refers to the signal ratio)
# In short: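 Reporter line: p53RE-bla. Pre-incubation 5 h, 37 C, 5% CO2; compound (DMSO, pin tool) 16 h, 37 C; B/G FRET substrate 2 h RT; fluorescence intensity read.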
# [14] = biological target: 5-hydroxytryptamine receptor 2A (Homo sapiens) (UniProt P28223); assay: 5-hydroxytryptamine receptor 2A (HTR2A) small molecule antagonists, cell-based qHTS assay (AID 1963586); also: nearly all actives have a fitted effect of over 45% in size; also: potency is read from the fitted curve at half-maximal effect
# In short: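 Antagonist-mode intracellular calcium assay: DOI (4 nM) added after 5 min compound pre-incubation at room temperature to dye-loaded HTR2A-CHO cells. Fluorescence followed for 3 min, sampled every second.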
# [15] = biological target: Muscarinic acetylcholine receptor M1 (Homo sapiens) (UniProt P11229); assay: Cholinergic receptor muscarinic 1 (CHRM1) small molecule agonists, cell-based qHTS assay (AID 1963589); also: nearly all actives have a fitted effect of over 35% in size; also: potency is read from the fitted curve at half-maximal effect
# In short: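 Human M1 in stable CHO line; 18 h plating, 1 h dye load 37 C; cpd added (agonist mode); Ca2+ fluorescence kinetic read, 1 s intervals; 15 conc, 3 runs.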
# [16] = cAMP Responsive Elements (CRE) small molecule agonists, cell-based qHTS assay (AID 1963590)
# In short: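 HEK 293T CRE-bla, 2,000 cells/well, 18 h preincubation 37 C/5% CO2; cpds (DMSO) pinned, 3 h; LiveBLAzer B/G FRET substrate, 2 h RT.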
# [17] = cAMP Responsive Elements (CRE) small molecule antagonists, cell-based qHTS assay (AID 1963591; active = well fitted inhibition curve with a large enough effect in the signal ratio in the repeat runs, not every such curve was filed as active; the % refers to the signal ratio)
# In short: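 Beta-lactamase reporter read by FRET substrate (LiveBLAzer B/G) after 2 h at room temperature. CRE-bla HEK293T cells had received compound plus 0.25 uM (final) NKH477 for 3 h at 37 °C.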
# [18] = biological target: Beta-2 adrenergic receptor (Homo sapiens) (UniProt P07550); assay: Adrenergic beta2 receptor (ADRB2) small molecule agonists, cell-based qHTS assay (AID 1963593);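 also: CHO cells stably overexpressing human ADRB2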
# In short: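 CHO cells stably over-expressing ADRB2 were plated overnight at 37C, then dosed with compounds plus a stimulation mix containing 100uM IBMX and 25uM Ro-20-1724 for 0.5hr at room temperature. cAMP was measured by HTRF competition, 1hr.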
# [19] = biological target: D(2) dopamine receptor (Homo sapiens) (UniProt P14416); assay: Dopamine D2 receptor (DRD2) small molecule antagonists, cell-based qHTS assay (AID 1963595; active = well fitted inhibition curve with a large enough effect in the signal ratio in the repeat runs, with a control signal flat; the % refers to the signal ratio)
# In short: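 HEK293 cells stably expressing DRD2 were preincubated with 0.1 mM Ro20-1724, then with compound for 10 min at room temperature. Cells were stimulated with 200 nM NKH477 plus 12 nM quinpirole for 30 min, and cAMP was read by HTRF.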
SMILES,Potency [1],Potency [2],Potency [3],Potency [4],Potency [5],Potency [6],Potency [7],Potency [8],Potency [9],Potency [10],Potency [11],Potency [12],Potency [13],Potency [14],Potency [15],Potency [16],Potency [17],Potency [18],Potency [19]
O=C1C2(Cl)C3(Cl)C4(Cl)C(Cl)(Cl)C5(Cl)C3(Cl)C1(Cl)C5(Cl)C24Cl (stereo unspecified),19 µM (active) and 29.3 µM (active),inactive,inactive,inactive,inactive,31.9 µM (active) and inactive,45 µM (active),54 µM (active) and 46.9 µM (active),29.3 µM (active) and 20.2 µM (active),inactive,inactive,–,–,–,–,–,–,–,–
COP(=O)(OC)OC,inactive,–,inactive,inactive,inactive,inactive,inactive,55.4 µM (active) and inactive,inactive,inactive,inactive,inactive,inactive,inactive,49.4 µM (active) and inactive,inactive,inactive,inactive,inactive
Cc1ccc2cc(C)ccc2c1,inactive,inactive,inactive,–,inactive,inactive,inactive,inactive,inactive,inactive,–,inactive,–,inactive,inactive,–,inactive,inactive,inactive
COCCl,inactive,–,inactive,inactive,inactive,inactive,inactive,22.7 µM (active) and inactive,inactive,inactive,inactive,inactive,inactive,inactive,50.9 µM (active) and inactive,inactive,inactive,inactive,–
O=P(O)(Oc1ccccc1)Oc1ccccc1,inactive,inactive,inactive,inactive,–,inactive,inactive,inactive,inactive,inactive,inactive,inactive,inactive,–,inactive,inactive,inactive,inactive,inactive
Cc1cccc([N+](=O)[O-])c1,inactive,inactive,–,inactive,inactive,inactive,inactive,inactive,–,inactive,inactive,inactive,inactive,inactive,inactive,inactive,inactive,inactive,inactive
CCCCCCCCCCCCCCCCn1cc[n+](C)c1,inactive and 27.6 µM (active) and 13.7 µM (active),–,inactive,inactive,inactive,–,inactive and 36.7 µM (active) and 32.5 µM (active),–,inactive and 950 nM (active) and 2.66 µM (active),inactive,inactive,25.8 µM (active),inactive,inactive,inactive,inactive,–,inactive,inactive
CCCCCCCCCC(CC)c1ccc(S(=O)(=O)O)cc1 (stereo unspecified),inactive and 26.6 µM (active),inactive,inactive,–,–,inactive,inactive and 40.8 µM (active),–,inactive,inactive,inactive and 54.5 µM (active),inactive and 48.5 µM (active),–,inactive and 37.5 µM (active),inactive,inactive,inactive,inactive,inactive
OCC1CO1 (stereo unspecified),inactive,inactive,inactive,inactive,inactive,inactive,41.5 µM (active) and inactive,inactive,inactive,inactive,inactive,–,inactive,inactive,inactive,inactive,inactive,inactive,inactive
c1cc2c(c(N3CCNCC3)c1)OCCO2,inactive,inactive,inactive,inactive,inactive,inactive,inactive,60.1 nM (active),inactive,15 µM (active),inactive,inactive,–,729 nM (active),inactive,inactive,inactive,–,–
Oc1c(Cl)c(Cl)c(Cl)c(Cl)c1Cl,30 µM (active),inactive,inactive,inactive,inactive,inactive,inactive,inactive,inactive,inactive,–,inactive,–,23.2 µM (active) and inactive,inactive,–,inactive,–,inactive
COc1cc(OC)nc(Oc2cccc(Oc3nc(OC)cc(OC)n3)c2C(=O)O)n1,inactive,–,inactive,inactive,inactive,inactive,inactive,inactive,inactive,inactive,inactive,inactive,inactive,inactive,inactive,inactive,inactive,–,inactive
Cc1coc2c1CCC(C)C2 (stereo unspecified),inactive,inactive,inactive,inactive,inactive,inactive,inactive,inactive,inactive,inactive,inactive,inactive,inactive,inactive,inactive,inactive,inactive,–,inactive
COP(N)(=O)SC (stereo unspecified),inactive,inactive,inactive,–,–,inactive,inactive,inactive,inactive,inactive,inactive,inactive,–,inactive,inactive,–,–,inactive,inactive
CCOC(=O)Nc1cccc(OC(=O)Nc2ccccc2)c1,inactive,inactive,inactive,inactive,inactive,inactive,inactive,–,inactive,inactive,inactive,inactive,inactive,inactive,inactive,inactive,–,inactive,inactive
CCC1(c2ccccc2)CCC(=O)NC1=O (stereo unspecified),inactive,inactive,–,inactive,inactive,inactive,inactive,inactive,inactive,inactive,inactive,–,inactive,inactive,inactive,inactive,inactive,–,inactive
